Test results: PubChem BioAssay AID1159580 (chemical genetic matrix, 2015)
In all, about 5,500 compounds went through this assay and about 2,000 (36%) were called active. Another 18% or so got no clear call; they are omitted. Cut-off read from the data, not from the text of the source: active = normalized growth mostly below about 0.91 (no sharp cut-off); inconclusive = no clear call, values can overlap the other calls; inactive = mostly above about 0.92. The list shows a part of the results.

Experiment: chemical genetic growth profiling, strain panel (AID 1159580);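 note: tested at 20 µM; growth read once vehicle control cultures reached saturation at 30 °C; 1 = growth at the plate median or of vehicle wells; lower values mean less growth of the strain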
Conditions: S. cerevisiae deletion strains, growth OD

Measured: normalized growth

CC(=O)O[C@@H]1CC2C(C)(C)C(=O)C3OC3[C@]2(C)C2CC[C@@]3(C)[C@H](c4ccoc4)OC(=O)C4OC43[C@@]21C (some centres not stated)
inactive: locus YAL021C, strain ccr4, active compounds read low 0.988 | locus YAL026C, strain drs2, active compounds read low 0.984 | locus YAL030W, strain snc1, active compounds read low 0.993 | locus YBL061C, strain skt5, active compounds read low 0.97 | locus YBR009C, strain hhf1, active compounds read low 0.981 | locus YBR021W, strain FUR4, active compounds read low 0.964 | locus YBR023C, strain chs3, active compounds read low 0.982 | locus YBR171W, strain sec66, active compounds read low 0.966 | locus YBR229C, strain ROT2, active compounds read low 0.994 | locus YBR231C, strain swc5, active compounds read low 0.975 | locus YBR279W, strain paf1, active compounds read low 0.988 | locus YCL011C, strain gbp2, active compounds read low 0.993 | locus YCL016C, strain dcc1, active compounds read low 0.991 | locus YCL029C, strain bik1, active compounds read low 1 | locus YCL061C, strain MRC1, active compounds read low 0.988 | locus YCL069W, strain vba3, active compounds read low 0.982 | locus YCR088W, strain abp1, active compounds read low 0.987 | locus YDL005C, strain med2, active compounds read low 0.971 | locus YDL035C, strain GPR1, active compounds read low 1.01 | locus YDL040C, strain nat1, active compounds read low 0.972 | locus YDL074C, strain BRE1, active compounds read low 0.994 | locus YDL101C, strain DUN1, active compounds read low 1.01 | locus YDL185W, strain tfp1, active compounds read low 0.999 | locus YDL192W, strain arf1, active compounds read low 1.01 | locus YDR001C, strain nth1, active compounds read low 0.986 | locus YDR069C, strain doa4, active compounds read low 0.993 | locus YDR101C, strain arx1, active compounds read low 1.01 | locus YDR137W, strain rgp1, active compounds read low 1 | locus YDR150W, strain NUM1, active compounds read low 1.01 | locus YDR159W, strain sac3, active compounds read low 0.941 | locus YDR162C, strain NBP2, active compounds read low 1.02 | locus YDR195W, strain ref2 0.978 | locus YDR297W, strain sur2, active compounds read low 0.983 | locus YDR318W, strain mcm21, active compounds read low 0.997 | locus YDR334W, strain swr1, active compounds read low 0.972 | locus YDR335W, strain msn5, active compounds read low 0.987 | locus YDR388W, active compounds read low 1 | locus YDR392W, strain spt3, active compounds read low 0.966 | locus YDR502C, strain sam2, active compounds read low 0.992 | locus YEL003W, strain gim4, active compounds read low 0.979 | locus YEL037C, strain rad23, active compounds read low 0.974 | locus YEL061C, strain CIN8 (second series), active compounds read low 0.983 | locus YER015W, strain faa2, active compounds read low 0.992 | locus YER016W, strain bim1, active compounds read low 0.987 | locus YER110C, active compounds read low 1 | locus YER111C, strain swi4, active compounds read low 0.976 | locus YER155C, strain BEM2 (second series), active compounds read low 0.986 | locus YER155C, strain BEM2, active compounds read low 0.996 | locus YER167W, strain BCK2, active compounds read low 1.01 | locus YFR010W, strain ubp6, active compounds read low 0.964 | locus YGL078C, strain dbp3, active compounds read low 0.997 | locus YGL086W, strain mad1, active compounds read low 1.03 | locus YGL167C, strain pmr1, active compounds read low 0.971 | locus YGL173C, strain kem1, active compounds read low 0.986 | locus YGL227W, strain vid30, active compounds read low 0.988 | locus YGL240W, strain doc1, active compounds read low 0.96 | locus YGL248W, strain PDE1, active compounds read low 1.01 | locus YGL253W, strain hxk2, active compounds read low 0.94 | locus YGR135W, strain pre9, active compounds read low 0.975 | locus YGR252W, strain gcn5, active compounds read low 0.928 | locus YHR013C, strain ard1, active compounds read low 0.969 | locus YHR027C, strain rpn1, active compounds read low 0.978 | locus YHR030C, strain SLT2, active compounds read low 0.988 | locus YHR079C, strain IRE1 (second series), active compounds read low 1 | locus YHR079C, strain IRE1, active compounds read low 1 | locus YHR094C, strain hxt1, active compounds read low 1 | locus YHR129C, strain ARP1, active compounds read low 1.01 | locus YHR142W, strain chs7, active compounds read low 0.965 | locus YHR200W, strain rpn10, active compounds read low 1 | locus YIL066C, strain RNR3, active compounds read low 1.01 | locus YIL073C, strain SPO22, active compounds read low 1.04 | locus YIL125W, strain kgd1, active compounds read low 0.996 | locus YIR030C, strain dcg1, active compounds read low 0.998 | locus YJL092W, strain hpr5, active compounds read low 0.981 | locus YJL095W, strain BCK1 (second series), active compounds read low 0.99 | locus YJL095W, strain BCK1, active compounds read low 1 | locus YJL115W, strain asf1, active compounds read low 0.982 | locus YJL129C, strain trk1, active compounds read low 0.965 | locus YJL134W, strain LCB3, active compounds read low 1.01 | locus YJL154C, strain vps35, active compounds read low 0.98 | locus YJL164C, strain tpk1, active compounds read low 1.03 | locus YJL166W, strain qcr8, active compounds read low 0.987 | locus YJL168C, strain set2, active compounds read low 0.996 | locus YJL187C, strain SWE1 (second series), active compounds read low 1 | locus YJL187C, strain SWE1, active compounds read low 0.993 | locus YJR066W, strain TOR1, active compounds read low 0.942 | locus YKL009W, strain mrt4, active compounds read low 1.08 | locus YKL068W, active compounds read low 1.01 | locus YKL160W, strain elf1, active compounds read low 1 | locus YKL190W, strain CNB1, active compounds read low 1.01 | locus YKR001C, strain vps1, active compounds read low 0.989 | locus YKR026C, strain gcn3, active compounds read low 0.977 | locus YKR091W, strain srl3, active compounds read low 0.982 | locus YLL001W, strain dnm1, active compounds read low 0.991 | locus YLL026W, active compounds read low 0.988 | locus YLL041C, strain sdh2, active compounds read low 0.981 | locus YLR027C, strain aat2, active compounds read low 0.962 | locus YLR039C, strain RIC1, active compounds read low 1.06 | locus YLR058C, strain SHM2, active compounds read low 1.01 | locus YLR102C, strain apc9, active compounds read low 1 | locus YLR113W, strain HOG1, active compounds read low 0.999 | locus YLR221C, strain rsa3, active compounds read low 0.964 | locus YLR258W, strain gsy2, active compounds read low 0.99 | locus YLR262C, strain YPT6 (second series), active compounds read low 0.994 | locus YLR268W, strain sec22, active compounds read low 1.01 | locus YLR320W, strain mms22, active compounds read low 0.966 | locus YLR342W, strain FKS1, active compounds read low 0.985 | locus YLR357W, strain rsc2, active compounds read low 0.953 | locus YLR370C, strain arc18, active compounds read low 0.971 | locus YLR371W, strain rom2, active compounds read low 0.997 | locus YLR384C, strain iki3, active compounds read low 0.993 | locus YLR418C, strain cdc73, active compounds read low 0.979 | locus YML016C, strain PPZ1, active compounds read low 1.01 | locus YML032C, strain rad52, active compounds read low 1.01 | locus YML120C, strain ndi1, active compounds read low 0.992 | locus YML124C, strain tub3, active compounds read low 1 | locus YMR058W, strain fet3, active compounds read low 0.986 | locus YMR078C, strain ctf18, active compounds read low 1.01 | locus YMR125W, strain sto1, active compounds read low 0.999 | locus YMR129W, active compounds read low 0.987 | locus YMR205C, strain PFK2, active compounds read low 0.991 | locus YMR223W, strain ubp8, active compounds read low 0.998 | locus YMR231W, strain pep5, active compounds read low 0.95 | locus YMR307W, strain GAS1, active compounds read low 0.941 | locus YNL067W, strain RPL9B, active compounds read low 0.997 | locus YNL071W, strain lat1, active compounds read low 0.99 | locus YNL183C, strain NPR1, active compounds read low 0.963 | locus YNL209W, strain ssb2, active compounds read low 0.998 | locus YNL233W, strain BNI4, active compounds read low 1.03 | locus YNL248C, strain rpa49, active compounds read low 0.973 | locus YNL250W, strain rad50, active compounds read low 0.983 | locus YNL271C, strain bni1, active compounds read low 1 | locus YNL298W, strain CLA4, active compounds read low 1 | locus YNL307C, strain MCK1, active compounds read low 0.993 | locus YNL322C, strain KRE1 (second series), active compounds read low 0.978 | locus YNL322C, strain KRE1, active compounds read low 1.01 | locus YNR049C, strain mso1, active compounds read low 0.976 | locus YNR052C, strain pop2, active compounds read low 0.996 | locus YOL012C, strain htz1 0.75 | locus YOL147C, strain pex11, active compounds read low 1.01 | locus YOR001W, strain rrp6, active compounds read low 0.97 | locus YOR061W, strain CKA2, active compounds read low 1 | locus YOR069W, strain VPS5, active compounds read low 1 | locus YOR070C, strain gyp1, active compounds read low 0.975 | locus YOR080W, strain dia2, active compounds read low 0.971 | locus YOR083W, strain WHI5, active compounds read low 1.01 | locus YOR106W, strain vam3, active compounds read low 0.994 | locus YOR136W, strain idh2, active compounds read low 0.997 | locus YOR144C, strain elg1, active compounds read low 1.02 | locus YOR184W, strain ser1, active compounds read low 1.01 | locus YOR231W, strain MKK1, active compounds read low 0.986 | locus YOR265W, strain rbl2, active compounds read low 0.981 | locus YOR270C, strain vph1, active compounds read low 0.922 | locus YOR290C, strain snf2, active compounds read low 0.994 | locus YOR316C, strain cot1, active compounds read low 1 | locus YPL051W, strain arl3, active compounds read low 0.986 | locus YPL078C, strain atp4, active compounds read low 0.994 | locus YPL106C, strain sse1, active compounds read low 0.989 | locus YPL240C, strain hsp82, active compounds read low 0.981 | locus YPL256C, strain CLN2, active compounds read low 0.984 | locus YPR119W, strain clb2, active compounds read low 0.996 | locus YPR141C, strain kar3, active compounds read low 1.01 | locus YPR163C, strain tif3, active compounds read low 0.999 | locus YPR167C, strain met16, active compounds read low 0.998 | strain wtn01, active compounds read low 1
active: locus YKL085W, strain MDH1 (second series), active compounds read low 1.13 [resistant] | locus YKL085W, strain MDH1, active compounds read low 1.13 [resistant]
